Assay [1] can be described thus: A549 cell viability effects, profiling panel, calcein-AM fluorescence, 48 h, basal (AID 1162). Also: test concentration not given here. The conditions noted are these: higher = more signal.
Assay [2] can be described thus: adipocyte viability effects, profiling panel, cell-based, 3T3-L1 adipocytes, calcein-AM fluorescence, 48 h, basal (AID 1163). Also: test concentration not given here. The conditions noted are these: 3T3-L1 adipocytes viability, higher = more signal.
Assay [3] is described as follows: HepG2 cell viability effects, profiling panel, calcein-AM fluorescence, 48 h, basal (AID 1164). Also: test concentration not given here. The conditions noted are these: higher = more signal.
A short description of assay [4]: MM1S cell viability effects, profiling panel, calcein-AM fluorescence, 48 h, basal (AID 1165).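 Also: viability of MM1S multiple myeloma cells under basal unstimulated conditions; test concentration not given here.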 The conditions noted are these: higher = more signal.
Assay [5] is described as follows: basal RPMI8226 viability, no added stimulus, profiling panel, cell-based, calcein-AM fluorescence, 48 h, PK04 Diversity Set (AID 1166).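 Also: cells grown under basal conditions without added stimulus; test concentration not given here.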 The conditions noted are these: RPMI8226 myeloma viability, higher = more signal.
Assay [6] is described as follows: basal HepG2 mitochondrial membrane potential changes, profiling panel, cell-based, JC-1 fluorescence, 24 h, 100 nL compound (AID 1167). Also: test concentration not given here. The conditions noted are these: higher = more signal.
Assay [7] can be described thus: basal 3T3-L1 adipocyte mitochondrial potential changes, profiling panel, cell-based, JC-1 fluorescence, 3T3-L1 adipocytes, 24 h, 100 nL compound (AID 1168). Also: test concentration not given here. The conditions noted are these: JC-1 mitochondrial fluorescence, higher = more signal, called active from +8 up or from −8 down.
Assay [8] is described as follows: basal RPMI8226 mitochondrial membrane potential changes, profiling panel, cell-based, JC-1 fluorescence, 24 h, 100 nL compound (AID 1169). Also: test concentration not given here. The conditions noted are these: RPMI8226 myeloma, JC-1 mitochondrial potential fluorescence, higher = more signal.
Assay [9] is described as follows: basal MM1S mitochondrial membrane potential changes, profiling panel, cell-based, JC-1 fluorescence, 24 h, 100 nL compound (AID 1170). Also: test concentration not given here. The conditions noted are these: higher = more signal.
Assay [10] in a line: A549 lung cancer cell viability effects, profiling panel, resazurin fluorescence, 24 h, PK04 Diversity Set (AID 1171). Also: test concentration not given here. The conditions noted are these: higher = more signal, called active from +8 up or from −8 down.
Assay [11] is described as follows: HepG2 liver cancer cell viability effects, profiling panel, resazurin fluorescence, 24 h, PK04 Diversity Set (AID 1172). Also: test concentration not given here. The conditions noted are these: higher = more signal.
Assay [12] can be described thus: basal S. cerevisiae growth modulation, no modifier, primary screen, OD600, strain BY4716, 24 h, basal condition (AID 1173). The conditions noted are these: OD600, 24 h, higher = more signal, called active from +8 up or from −8 down.
Assay [13] in a line: MM1S myeloma cell viability, profiling panel, resazurin fluorescence, basal, 24 h, PK04 Diversity Set (AID 1174). Also: test concentration not given here. The conditions noted are these: higher = more signal, called active from +8 up or from −8 down. On the technique in general: The colour change of resazurin is a common sign of viable cells or microbes.
Assay [14] concerns the target Dihydroorotate dehydrogenase (quinone), mitochondrial (Plasmodium falciparum (isolate 3D7)) (UniProt Q08210). Description: PfDHODH enzyme inhibitors, primary screen, biochemical, C-terminal His tag, absorbance 600 nm (AID 1175).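 Also: recombinant parasite enzyme with a five histidine tag at its C terminus; test concentration not given here.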 The conditions noted are these: DCIP absorbance 600 nm, higher = more signal, called active from +8 up or from −8 down.
Assay [15] in a line: P. aeruginosa biofilm formation inhibitors, primary screen, strain PAO1, LB-PBS medium, absorbance 600 nm (AID 1176). Also: test concentration not given here. The conditions noted are these: P. aeruginosa PAO1 growth/biofilm, A600, 12 h; higher = more signal.
Assay [16] can be described thus: S. cerevisiae RM11-1a growth modifiers, primary screen, strain RM11-1a, OD600, basal, 24 h (AID 1177).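 Also: cultures grown under basal conditions with no added stressor; test concentration not given here.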 The conditions noted are these: OD600, 24 h, higher = more signal, called active from +8 up or from −8 down.
Assay [17] is described as follows: E. coli acrAB mutant growth effects, primary screen, E. coli filamentation inducers, strain DRC39, OD650, 24 h (AID 1178).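 Also: growth measured as culture turbidity by optical density at 650 nm; test concentration not given here.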 The conditions noted are these: higher = more signal, called active from +8 up or from −8 down.
Assay [18] is described as follows: E. coli acrAB mutant growth effects, primary screen, E. coli filamentation inducers, strain DRC39, OD650, 48 h (AID 1179).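 Also: screen aims at cell division blockers that make cells filament.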 The conditions noted are these: E. coli DRC39 delta-acrAB growth, higher = more signal, called active from +8 up or from −8 down.
Assay [19] in a line: RPMI8226 myeloma cell viability, profiling panel, resazurin fluorescence, basal, 24 h, PK04 Diversity Set (AID 1180).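 Also: RPMI8826 multiple myeloma cell line at 5000 cells per well; test concentration not given here.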 The conditions noted are these: higher = more signal.
For assay [20], the target named is E3 ubiquitin-protein ligase XIAP (Homo sapiens) (UniProt P98170). The assay can be described thus: XIAP binders, primary screen, biophysical, small-molecule microarray, fluorescence 635 nm (AID 1181).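 Also: score merges 667 nm emission and signal to noise over triplicate slides.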 The conditions noted are these: small-molecule microarray binding, higher = more signal.
Sequence of E3 ubiquitin-protein ligase XIAP (Homo sapiens) (P98170 whole entry, looked up): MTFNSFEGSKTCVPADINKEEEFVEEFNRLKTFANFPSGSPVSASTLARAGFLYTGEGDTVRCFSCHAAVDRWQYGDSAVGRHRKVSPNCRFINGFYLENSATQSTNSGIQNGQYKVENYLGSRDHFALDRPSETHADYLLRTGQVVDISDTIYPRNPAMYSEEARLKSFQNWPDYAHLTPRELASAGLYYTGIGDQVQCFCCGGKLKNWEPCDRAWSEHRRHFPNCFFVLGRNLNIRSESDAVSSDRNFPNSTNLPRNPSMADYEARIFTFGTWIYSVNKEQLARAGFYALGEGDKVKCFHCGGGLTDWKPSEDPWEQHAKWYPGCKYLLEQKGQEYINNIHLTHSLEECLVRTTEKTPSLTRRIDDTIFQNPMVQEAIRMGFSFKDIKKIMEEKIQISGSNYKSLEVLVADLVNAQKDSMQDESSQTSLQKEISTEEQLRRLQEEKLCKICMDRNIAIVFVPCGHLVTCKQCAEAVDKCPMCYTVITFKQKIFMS

The structures appear in SMILES notation. Several values for one entry are separate records, joined by “and”; a condition that tells them apart may be missing. Equal values may be shown once. Activity calls are given as the source filed them. Unless noted, no rule for the calls is given here.

Sequence of Dihydroorotate dehydrogenase (quinone), mitochondrial (Plasmodium falciparum (isolate 3D7)) (Q08210 whole entry, looked up): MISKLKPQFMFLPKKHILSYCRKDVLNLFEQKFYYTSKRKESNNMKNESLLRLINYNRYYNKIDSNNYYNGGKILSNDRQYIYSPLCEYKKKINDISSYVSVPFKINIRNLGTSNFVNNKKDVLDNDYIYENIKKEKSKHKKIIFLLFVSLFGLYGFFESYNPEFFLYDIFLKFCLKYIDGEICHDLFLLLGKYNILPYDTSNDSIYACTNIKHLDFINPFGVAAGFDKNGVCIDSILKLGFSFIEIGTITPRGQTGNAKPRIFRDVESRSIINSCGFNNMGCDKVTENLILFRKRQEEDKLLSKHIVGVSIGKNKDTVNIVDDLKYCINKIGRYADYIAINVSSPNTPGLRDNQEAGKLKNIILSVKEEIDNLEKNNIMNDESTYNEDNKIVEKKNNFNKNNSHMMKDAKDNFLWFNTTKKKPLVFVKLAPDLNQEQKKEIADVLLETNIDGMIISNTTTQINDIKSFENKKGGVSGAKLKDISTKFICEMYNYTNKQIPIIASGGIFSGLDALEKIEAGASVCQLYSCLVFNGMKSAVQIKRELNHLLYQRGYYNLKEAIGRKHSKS

For `C=CCN(C(=O)C1N(CCOCCO)C(=O)C2C(C(=O)O)C3C=CC21O3)C(C)(C)C` (stereo not given), the z-score in assay [1] is -0.186 and -0.328; in assay [2] it was 0.0948 and -1.23; in assay [3] it was 0.108 and 0.442; in assay [4], 1.01 and 0.916; in [5], -0.114 and 0.817; in assay [6] it was -0.58 and -0.767. For the same compound, the z-score in assay [7] is -0.693 (inactive) and -0.523 (inactive); in assay [8], -0.691 and 0.591; in assay [9], 1.93 and 0.501; in assay [10] it was 0.161 (inactive) and -0.73 (inactive); in [11] it was 0.0542 and -0.741; in assay [12] it was -0.0565 (inactive) and 0.494 (inactive). The z-score in assay [13] is -0.2 (inactive) and -1.16 (inactive); in assay [15], -0.0558 (inactive) and 0.578 (inactive); in assay [16], -0.0478 (inactive) and -0.166 (inactive); in [17] it was -0.335 (inactive) and -0.685 (inactive); in assay [18] it was -0.664 (inactive) and -0.923 (inactive); in assay [19], -0.244 and -1.69. Further, the composite z-score in assay [14] is 0.256 (inactive) and 1.36 (inactive); in assay [20], 0.0009 and -0.0369.

With `C=CCN(Cc1ccccc1)C(=O)C1N(CCCCCCO)C(=O)C2C(C(=O)O)C3C=CC21O3` (stereo not given), the z-score was -0.217 and 0.516 in assay [1]; 0.231 and 0.375 in assay [2]; -0.642 and -0.438 in assay [3]; -0.184 and -0.0762 in assay [4]; 0.462 and 1.64 in assay [5]; -0.678 and -0.391 in assay [6]. In addition, the z-score in assay [7] was 0.201 (inactive) and 0.867 (inactive); in assay [8], -0.0429 and 0.0701; in assay [9] it was -0.252 and -0.0839; in assay [10], -0.0083 (inactive) and 0.239 (inactive); in [11], -0.29 and 0.875; in [12], -0.356 (inactive) and -0.726 (inactive). The z-score in [13] was -0.231 (inactive) and 0.723 (inactive); in [15] it was 0.95 (inactive) and 0.441 (inactive); in assay [16], -0.325 (inactive) and -0.784 (inactive); in assay [17], 0.0108 (inactive) and 0.14 (inactive); in [18], -0.187 (inactive) and -0.172 (inactive); in assay [19] it was -0.615 and 0.439. Further, the composite z-score in assay [14] was -0.248 (inactive) and -1.43 (inactive); in assay [20] it was 0.0898 and -0.395.

In the case of `COC(=O)C1=C(C)N(Cc2ccccc2)C2=C3C(=O)N(C)C(=O)[C@@H]3[C@@](O)(C(=O)OC)C(=O)N2[C@@H]1c1ccccc1`, the z-score in [1] is 0.77 and 0.914; in [2], -0.159 and 0.143; in assay [3] it was 0.215 and 1.05; in [4], -0.607 and -0.213; in [5], 0.0606 and 0.359; in [6] it was 0.981 and 0.11. Moreover, the z-score was -0.531 (inactive) and 0.96 (inactive) in assay [7]; 0.134 and -0.542 in assay [8]; 0.739 and 0.467 in assay [9]; 1.18 (inactive) and -1.08 (inactive) in [10]; 0.498 and -1.16 in assay [11]; -0.816 (inactive) and -1.23 (inactive) in assay [12]. Besides, the z-score was 0.92 (inactive) and -0.281 (inactive) in assay [13]; -0.27 (inactive) and 0.0039 (inactive) in [15]; -0.544 (inactive) and -2.42 (inactive) in assay [16]; 0.448 (inactive) and -0.0247 (inactive) in assay [17]; 0.275 (inactive) and 0.0957 (inactive) in [18]; 0.922 and -0.377 in [19]. The composite z-score in assay [14] is -0.105 (inactive) and -0.613 (inactive); in assay [20], -0.0622 and -0.0848.

Take `C=CCN(Cc1ccccc1)C(=O)C1N(c2c(Cl)cccc2CO)C(=O)C2C(C(=O)O)C3C=CC21O3` (stereo not given): the z-score was 1.45 and -0.228 in assay [1]; 0.38 and 0.802 in assay [2]; 1.07 and 0.0456 in assay [3]; 2.15 and 0.815 in [4]; 0.381 and -0.937 in assay [5]; 0.992 and -1.25 in assay [6]. Moreover, the z-score is 1.53 (inactive) and -0.0316 (inactive) in [7]; -0.817 and -0.0516 in assay [8]; 1.03 and 0.278 in [9]; 2.19 (inactive) and -0.851 (inactive) in assay [10]; 0.753 and -0.367 in assay [11]; -2.14 (inactive) and -0.245 (inactive) in [12]. The z-score is 1.33 (inactive) and -0.324 (inactive) in [13]; -0.236 (inactive) and -0.329 (inactive) in assay [15]; -3.44 (inactive) and 0.92 (inactive) in [16]; 2.24 (inactive) and -0.745 (inactive) in assay [17]; 2.55 (inactive) and -0.89 (inactive) in assay [18]; 0.565 and -0.662 in assay [19]. In addition, the composite z-score in assay [14] was -0.33 (inactive) and 0.994 (inactive); in assay [20], 0.0379 and -0.051.

In the case of `CC(C)C(=O)N[C@@H]1CCCN1C(=O)C=Cc1ccccc1`, the z-score in assay [1] was 0.516; in assay [2], 0.709; in assay [3] it was 0.546; in assay [4] it was 0.391; in [5], -0.463; in assay [6], -0.201. Moreover, the z-score was -0.481 (inactive) in [7]; 0.119 in assay [8]; 0.304 in assay [9]; -0.123 (inactive) in [10]; -0.0786 in [11]; -1.17 (inactive) in assay [12]. In addition, the z-score is -0.0492 (inactive) in [13]; 0.286 (inactive) in assay [15]; -1.19 (inactive) in [16]; 0.595 (inactive) in assay [17]; -0.0803 (inactive) in [18]; 0.227 in assay [19]. The composite z-score in assay [14] is -1.3 (inactive); in [20], -0.113.

`C=CCN(C(=O)C(c1cccs1)N(C(=O)/C=C\C(=O)O)c1ccc(CCO)cc1)c1ccc(OC)cc1` (stereo not given): the z-score in assay [1] was -0.256 and 1.54; in assay [2], 0.015 and -0.199; in [3], 1.35 and 0.76; in [4] it was 1 and -0.0823; in assay [5], 1.2 and -0.0106; in assay [6] it was 0.417 and 0.583. Also, the z-score is 0.249 (inactive) and 1.26 (inactive) in assay [7]; 0.201 and 0.0752 in assay [8]; -1.07 and 1.18 in [9]; 0.307 (inactive) and 0.0568 (inactive) in assay [10]; 0.495 and -0.158 in assay [11]; -1.66 (inactive) and -1.5 (inactive) in assay [12]. The z-score in assay [13] is 0.777 (inactive) and 0.249 (inactive); in assay [15], 0.413 (inactive) and -0.497 (inactive); in assay [16], -0.405 (inactive) and 0.127 (inactive); in assay [17], 1 (inactive) and 0.244 (inactive); in assay [18], 0.78 (inactive) and 0.864 (inactive); in assay [19] it was 0.32 and 0.335. Also, the composite z-score in [14] was -1.09 (inactive) and -4.45 (inactive); in assay [20], 0.184 and 0.284.

The values above are taken from PubChem BioAssay.
